Results reported in PubChem BioAssay (Tox21).
Several values for one entry are separate records, joined by “and”; a condition that tells them apart may be missing. Identical values can stand only once. The source holds several records for some structures; these can differ, active in one and inactive in another. Activity calls are given as the source filed them. A call without a number means that no potency is given here. Unless noted, the call rests on the fitted dose curve; in most records, active means well fitted curve in the direction sought with a large enough effect in the repeat runs; inconclusive means weak or mixed curves; inactive means no such curve, though single readings can be large; an effect the other way counts as inactive or inconclusive.

Tests used:
[1] = qHTS assay to identify small molecule antagonists of the glucocorticoid receptor (GR) signaling pathway - cell viability counter screen (AID 720693); further: nearly all actives have a fitted effect of over 55% in size; further: potency means the concentration at half of the fitted maximal effect
[2] = qHTS assay for identifying genotoxic compounds that show differential cytotoxicity against isogenic chicken DT40 cell lines with known DNA damage response pathways - wild type cell line (AID 743012); further: nearly all actives have a fitted effect of over 60% in size; further: potency means the concentration at half of the fitted maximal effect
Method in brief: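 First, wild type DT40 cells were plated at 300 per well and equilibrated about 0.5 h at 37 C/5% CO2. Next, compounds in DMSO were added and exposure lasted 40 h. Finally, CellTiter-Glo was added for 30 min at room temperature and luminescence recorded.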

[3] = qHTS assay for identifying genotoxic compounds that show differential cytotoxicity against isogenic chicken DT40 cell lines with known DNA damage response pathways - Rev3 mutant cell line (AID 743014); further: nearly all actives have a fitted effect of over 55% in size; further: potency means the concentration at half of the fitted maximal effect
[4] = qHTS assay for identifying genotoxic compounds that show differential cytotoxicity against isogenic chicken DT40 cell lines with known DNA damage response pathways - Rad54/Ku70 mutant cell line (AID 743015); further: nearly all actives have a fitted effect of over 60% in size; further: potency means the concentration at half of the fitted maximal effect
[5] = qHTS assay to identify small molecule antagonists of the androgen receptor (AR) signaling pathway - cell viability counter screen (AID 743033; further: nearly all actives have a fitted effect of over 45% in size; further: potency means the concentration at half of the fitted maximal effect)
[6] = target: Androgen receptor (Homo sapiens) (UniProt P10275); assay: qHTS assay to identify small molecule antagonists of the androgen receptor (AR) signaling pathway (AID 743035; active means well fitted inhibition curve with a large enough effect in the signal ratio in the repeat runs, not every such curve was filed as active; inconclusive means weak or mixed curves, or effect the other way; inactive means no such curve, though single readings can be large or run the other way; the % refers to the signal ratio)
Method in brief: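 Beta-lactamase FRET read (2 h RT incubation with LiveBLAzer B/G) following 16 h of compound plus R1881 treatment of AR-UAS-bla HEK293 cells, which had been pre-incubated 4 h at 37C.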

[7] = target: Androgen receptor (Homo sapiens) (UniProt P10275); assay: qHTS assay to identify small molecule agonists of the androgen receptor (AR) signaling pathway (AID 743036; active means well fitted activation curve with a large enough effect in the signal ratio in the repeat runs, with a control signal flat, not every such curve was filed as active; inconclusive means weak or mixed curves, or effect the other way; inactive means no such curve, though single readings can be large or run the other way; the % refers to the signal ratio; further: potency means the concentration at half of the fitted maximal effect)
Method in brief: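 Quantitative HTS of the Tox21 10K library in HEK293 cells bearing a stably integrated UAS-controlled beta-lactamase reporter. Compound exposure lasted 16 h at 37C. Reporter activity was detected by FRET substrate fluorescence after 2 h at room temperature.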

[8] = target: Androgen receptor (Homo sapiens) (UniProt P10275); assay: qHTS assay to identify small molecule agonists of the androgen receptor (AR) signaling pathway using the MDA cell line (AID 743040; further: nearly all actives have a fitted effect of over 20% in size; further: potency means the concentration at half of the fitted maximal effect); conditions: MDA-kb2 AR-luc cells, MMTV luciferase, 16 h; activity change: at 70.3 µM (top of the series), stronger effect = higher value
Method in brief: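 Luminescence from ONE-Glo, read after 30 min at room temperature, reflects MMTV-driven luciferase in MDA-kb2 cells (AR- and GR-responsive). Treatment lasted 16 h at 37C, 0% CO2.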

[9] = qHTS assay to identify small molecule antagonists of the androgen receptor (AR) signaling pathway using the MDA cell line - cell viability counter screen (AID 743041; further: nearly all actives have a fitted effect of over 45% in size; further: potency means the concentration at half of the fitted maximal effect)
Method in brief: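 Viability counter screen run alongside the AR antagonist reporter: cells seeded 5 h before compound, R1881 added, 16 h incubation at 37C without CO2, fluorescent CellTiter-Fluor signal quantified.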

[10] = target: Androgen receptor (Homo sapiens) (UniProt P10275); assay: qHTS assay to identify small molecule antagonists of the androgen receptor (AR) signaling pathway using the MDA cell line (AID 743042; further: nearly all actives have a fitted effect of over 55% in size; further: potency means the concentration at half of the fitted maximal effect)
Method in brief: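 MDA-kb2 cells (human breast carcinoma, stably carrying an MMTV-luciferase reporter responsive to AR and GR) were plated at 3,000 cells/well and preincubated 5 hr at 37C, then given compound plus R1881 agonist for 16 h. ONE-Glo luminescence was read.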

[11] = qHTS assay to identify small molecule antagonists of the thyroid receptor (TR) signaling pathway - cell viability counter screen (AID 743064); further: nearly all actives have a fitted effect of over 50% in size; further: potency means the concentration at half of the fitted maximal effect
Method in brief: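 Rat GH3 pituitary tumor cells stably expressing two TR response elements driving luciferase were plated, rested 4 h, then dosed with library compounds and T3 (1 nM final). After 23.5 h at 37 °C, CellTiter-Fluor was added for 30 min and fluorescence recorded.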

[12] = qHTS assay to identify small molecule antagonists of the thyroid receptor (TR) signaling pathway (AID 743065); further: nearly all actives have a fitted effect of over 55% in size; further: potency means the concentration at half of the fitted maximal effect
Method in brief: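 GH3.TRE-Luc rat pituitary cells carrying two TR response elements driving luciferase were plated for 4 h, given compound plus 1 nM T3 (final), and incubated 23.5 h at 37 C. ONE-Glo luminescence measured reporter inhibition; CellTiter-Fluor fluorescence tracked cytotoxicity.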

[13] = test system: thyroid hormone receptor (rat, GH3 cells); assay: qHTS assay to identify small molecule agonists of the thyroid receptor (TR) signaling pathway (AID 743066; calls by dose curve)
[14] = target: Estrogen receptor (Homo sapiens) (UniProt P03372); assay: qHTS assay to identify small molecule antagonists of the estrogen receptor alpha (ER-alpha) signaling pathway (AID 743069; active means well fitted curve in the direction sought with a large enough effect in the signal ratio in the repeat runs, not every such curve was filed as active; inconclusive means weak or mixed curves, or effect the other way; inactive means no such curve, though single readings can be large or run the other way; the % refers to the signal ratio)
Method in brief: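 Estradiol-stimulated ER-alpha-UAS-bla HEK293 cells, 18 hr compound exposure at 37C. LiveBLAzer B/G substrate, 2 hr RT, fluorescence read.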

[15] = qHTS assay to identify small molecule antagonists of the estrogen receptor alpha (ER-alpha) signaling pathway - cell viability counter screen (AID 743074; calls by dose curve;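 further: HEK293 cells carrying ER-alpha-UAS-bla reporter stimulated with 17beta-estradiol; nearly all actives have a fitted effect of over 45% in size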; further: potency means the concentration at half of the fitted maximal effect)
[16] = target: Estrogen receptor (Homo sapiens) (UniProt P03372); assay: qHTS assay to identify small molecule agonists of the estrogen receptor alpha (ER-alpha) signaling pathway (AID 743075; calls by dose curve;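 further: HEK293 GripTite cells with ER-alpha and UAS-driven beta-lactamase reporter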; further: potency means the concentration at half of the fitted maximal effect)
[17] = target: Estrogen receptor (Homo sapiens) (UniProt P03372); assay: qHTS assay to identify small molecule agonists of the estrogen receptor alpha (ER-alpha) signaling pathway using the BG1 cell line (AID 743079); further: nearly all actives have a fitted effect of over 20% in size; further: potency means the concentration at half of the fitted maximal effect
[18] = qHTS assay to identify small molecule antagonists of the estrogen receptor alpha (ER-alpha) signaling pathway using the BG1 cell line (AID 743080; calls by dose curve;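 further: BG1 cells stimulated with 17beta-estradiol alongside compound; nearly all actives have a fitted effect of over 25% in size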; further: potency means the concentration at half of the fitted maximal effect)
Method in brief: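 Readout is ONE-Glo luminescence, taken 30 min at room temperature after reagent addition, preceded by a CellTiter-Fluor viability read; BG1-Luc-4E2 cells had received compound and 17beta-estradiol for 21.5 h at 37 C.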

[19] = qHTS assay to identify small molecule antagonists of the estrogen receptor alpha (ER-alpha) signaling pathway using the BG1 cell line - cell viability counter screen (AID 743081);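 further: compound given together with 17beta-estradiol as the ER stimulus; nearly all actives have a fitted effect of over 45% in size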; further: potency means the concentration at half of the fitted maximal effect
Aromatase (Homo sapiens) = Aromatase (Homo sapiens) (UniProt P11511); assay: qHTS assay to identify aromatase inhibitors (AID 743083); further: nearly all actives have a fitted effect of over 55% in size; further: potency means the concentration at half of the fitted maximal effect
Sequence of Aromatase (Homo sapiens) (P11511 whole entry, looked up): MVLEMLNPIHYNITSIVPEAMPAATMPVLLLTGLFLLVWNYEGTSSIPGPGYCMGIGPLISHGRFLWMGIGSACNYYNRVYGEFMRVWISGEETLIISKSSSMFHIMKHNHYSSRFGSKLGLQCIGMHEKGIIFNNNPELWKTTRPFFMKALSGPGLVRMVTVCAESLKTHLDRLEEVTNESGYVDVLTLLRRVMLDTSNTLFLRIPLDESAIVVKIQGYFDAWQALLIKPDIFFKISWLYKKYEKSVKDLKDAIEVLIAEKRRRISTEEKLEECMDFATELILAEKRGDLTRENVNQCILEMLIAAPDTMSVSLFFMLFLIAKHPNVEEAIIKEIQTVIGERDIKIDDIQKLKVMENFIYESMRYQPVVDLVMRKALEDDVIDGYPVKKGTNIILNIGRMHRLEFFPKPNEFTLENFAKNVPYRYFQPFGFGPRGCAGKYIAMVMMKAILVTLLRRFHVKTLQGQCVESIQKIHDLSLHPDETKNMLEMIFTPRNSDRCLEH

Sequence of Estrogen receptor (Homo sapiens) (P03372 whole entry, looked up): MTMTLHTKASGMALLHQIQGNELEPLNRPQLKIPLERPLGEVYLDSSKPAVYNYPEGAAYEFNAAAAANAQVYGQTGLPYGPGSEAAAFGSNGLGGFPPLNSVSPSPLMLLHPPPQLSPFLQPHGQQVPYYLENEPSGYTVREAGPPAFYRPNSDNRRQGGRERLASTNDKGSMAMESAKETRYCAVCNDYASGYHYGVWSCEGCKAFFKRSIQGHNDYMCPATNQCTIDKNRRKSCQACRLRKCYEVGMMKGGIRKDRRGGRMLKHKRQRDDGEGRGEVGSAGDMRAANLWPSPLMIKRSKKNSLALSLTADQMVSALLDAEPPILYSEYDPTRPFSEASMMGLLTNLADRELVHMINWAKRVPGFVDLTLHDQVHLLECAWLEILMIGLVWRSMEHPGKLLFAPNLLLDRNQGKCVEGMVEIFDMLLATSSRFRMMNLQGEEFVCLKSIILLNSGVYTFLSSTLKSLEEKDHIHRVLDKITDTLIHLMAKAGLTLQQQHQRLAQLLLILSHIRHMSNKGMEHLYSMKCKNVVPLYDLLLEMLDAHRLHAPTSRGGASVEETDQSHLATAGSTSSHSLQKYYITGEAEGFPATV
Sequence of Androgen receptor (Homo sapiens) (P10275 whole entry, looked up): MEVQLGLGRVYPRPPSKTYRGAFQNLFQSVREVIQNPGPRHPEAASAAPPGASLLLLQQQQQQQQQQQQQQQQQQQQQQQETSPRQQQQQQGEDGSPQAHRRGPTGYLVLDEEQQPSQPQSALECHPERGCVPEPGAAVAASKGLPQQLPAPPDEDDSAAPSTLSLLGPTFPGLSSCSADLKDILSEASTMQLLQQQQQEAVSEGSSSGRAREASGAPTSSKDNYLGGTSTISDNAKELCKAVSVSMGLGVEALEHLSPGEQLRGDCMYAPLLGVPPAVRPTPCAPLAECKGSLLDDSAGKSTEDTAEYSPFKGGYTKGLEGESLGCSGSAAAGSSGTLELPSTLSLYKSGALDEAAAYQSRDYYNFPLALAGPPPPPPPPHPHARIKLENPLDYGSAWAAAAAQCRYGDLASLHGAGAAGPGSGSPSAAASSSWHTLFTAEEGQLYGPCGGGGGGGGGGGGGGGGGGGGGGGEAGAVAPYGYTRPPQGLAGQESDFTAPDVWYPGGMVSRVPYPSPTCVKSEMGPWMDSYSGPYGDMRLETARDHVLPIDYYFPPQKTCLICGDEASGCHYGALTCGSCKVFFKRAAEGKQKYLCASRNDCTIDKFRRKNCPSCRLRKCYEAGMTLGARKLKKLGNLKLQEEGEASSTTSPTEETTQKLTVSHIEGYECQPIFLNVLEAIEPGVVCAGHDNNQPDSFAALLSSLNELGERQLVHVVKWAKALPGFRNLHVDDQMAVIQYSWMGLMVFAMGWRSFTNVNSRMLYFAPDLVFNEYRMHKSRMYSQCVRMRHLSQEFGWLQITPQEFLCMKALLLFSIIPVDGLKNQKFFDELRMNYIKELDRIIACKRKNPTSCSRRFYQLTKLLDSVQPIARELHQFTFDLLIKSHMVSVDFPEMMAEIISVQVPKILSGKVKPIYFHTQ

Row | Compound | Potency [1] | Potency [2] | Potency [3] | Potency [4] | Potency [5] | Potency [6] | Potency [7] | Potency [8] | Potency [9] | Potency [10] | Potency [11] | Potency [12] | Potency [13] | Potency [14] | Potency [15] | Potency [16] | Potency [17] | Potency [18] | Potency [19] | Potency (Aromatase (Homo sapiens))
1 | CCCCCCCCOC(=O)c1ccccc1C(=O)OCCCCCCCC | inactive | inactive | inactive | inactive | inactive | inactive | inactive | inactive | inactive | inactive | inactive | inactive | inactive | inactive | inactive | inactive | inactive | inactive | inactive | inactive
2 | CCC(=O)O[C@H]1CC[C@H]2[C@@H]3CCC4=CC(=O)CC[C@]4(C)[C@H]3CC[C@]12C | inactive | 10.1 µM (active) and 19.3 µM (active) | 11.4 µM (active) and 17.2 µM (active) | 12.7 µM (active) and 21.7 µM (active) | inactive and 49 µM (active) | – | 0.0039 µM (active) | 1.3 nM (active) and 1.7 nM (active) | inactive | inactive | inactive and 43.3 µM (active) | – | inactive | – | inactive | 3.23 µM [inconclusive] (active) and 3.47 µM [inconclusive] (active) | 22.7 nM (active) and 34.4 nM (active) | inactive | inactive | inactive
3 | O=[N+]([O-])c1ccc(O)c([N+](=O)[O-])c1 | inactive | inactive | inactive | 54.5 µM (active) | inactive | – | – | inactive | 30.8 µM (active) and 61.1 µM (active) | 61.1 µM (active) | 61.1 µM (active) | – | inactive | inactive | – | inactive | – | – | 30.8 µM (active) and 30.6 µM (active) | inactive
4 | CCCCC(CC)COC(=O)Cl (centres undefined) | inactive | inactive | inactive | inactive | inactive | – | – | – | inactive | – | inactive | inactive | inactive | inactive | inactive | inactive | inactive | inactive | inactive | inactive
5 | c1ccc(NNc2ccccc2)cc1 | inactive | inactive and 30.6 µM (active) | 24.3 µM (active) | inactive and 27.3 µM (active) | inactive | – | – | – | inactive | – | inactive | 68.6 µM (active) | inactive | – | inactive | – | – | – | inactive | –
6 | CCCCCCCCC(=O)NCc1ccc(O)c(OC)c1 | inactive | inactive | inactive and 68.6 µM (active) | inactive | inactive | – | – | – | inactive | – | inactive | 54.5 µM (active) | inactive | inactive | inactive | inactive | inactive | inactive | inactive | inactive
7 | O=C(Nc1ccc(Br)cc1)c1cc(Br)cc(Br)c1O | 3.45 µM (active) and 2.19 µM (active) | 21.7 µM (active) | inactive and 19.3 µM (active) | inactive and 19.3 µM (active) | inactive and 24.5 µM (active) and 9.77 µM (active) | – | – | – | inactive | – | 16.8 µM (active) and 5.43 µM (active) and 4.33 µM (active) | 8.41 µM (active) and 2.16 µM (active) and 1.93 µM (active) | inactive | – | 6.01 µM (active) and 4.35 µM (active) and 2.19 µM (active) | inactive | – | 15.4 µM (active) | inactive | inactive and 13.7 µM (active)
8 | CCN(CC)C(=O)/C(Cl)=C(\C)OP(=O)(OC)OC | inactive | inactive | inactive | inactive | inactive | inactive | inactive | inactive | inactive | inactive | inactive | inactive | inactive | inactive | inactive | inactive | inactive | inactive | inactive | inactive
9 | COP(=S)(OC)Oc1cc(Cl)c(Cl)cc1Cl | inactive | inactive | inactive | inactive | inactive | inactive | – | inactive | inactive | inactive | inactive | inactive | inactive | – | inactive | inactive | inactive | inactive | inactive | inactive
10 | N#CCCCl | inactive | inactive | inactive | inactive | inactive | – | – | – | inactive | – | inactive | inactive | inactive | – | inactive | – | – | – | inactive | –
11 | Nc1ccncc1 | inactive | inactive | inactive | inactive | inactive | inactive | inactive | inactive | inactive | inactive | inactive | inactive | inactive | inactive | inactive | inactive | inactive | inactive | inactive | inactive
12 | OCC(O)CO | inactive | inactive | inactive | inactive | inactive | – | – | – | inactive | – | inactive | inactive | inactive | inactive | inactive | inactive | inactive | inactive | inactive | inactive
13 | COC(=O)c1sccc1S(=O)(=O)NC(=O)Nc1nc(C)nc(OC)n1 | inactive | inactive | inactive | inactive | inactive | – | – | – | inactive | – | inactive | inactive | inactive | inactive | inactive | inactive | inactive | inactive | inactive | inactive
